Where a name gives a salt, the structure may show the parent alone.

For the first test, the system named is MARIMO. In words: cell viability relative to vehicle control; higher = less cytotoxic. The settings on record: 10 µM; SRSF2 genotype: SRSF2 P95H/wt. An outline of the steps:
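CRISPR-edited mutant clones and isogenic wild-type clones from four leukaemia lines were screened against Selleck bioactive, kinase and epigenetic probe libraries, with identity-inconsistent compounds excluded. Each compound was acoustically dispensed at a single 10 µM dose into 384-well plates holding 2000 cells in 50 µL medium per well. After 48 h the supernatant was removed and CellTiter-Glo luminescence was read. Viability was expressed as percent of the on-plate vehicle control and analysed in Genedata Screener.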
In the case of `CC(C)NC[C@@H](C(=O)N1CCN(c2ncnc3c2[C@H](C)C[C@H]3O)CC1)c1ccc(Cl)cc1` [Ipatasertib (GDC-0068)], the cell viability (in general, a read-out of living cells in per cent, often relative to untreated cells) came to 80.8%.
Still for that read-out and setting: the result for `O=C1C(=Cc2cccnc2)C(=O)c2ccccc21` reads 94.2%.
Regarding `N[C@@H](CSC(c1ccccc1)(c1ccccc1)c1ccccc1)C(=O)O`, the cell viability was determined as 7.81%.
Still for that read-out and setting: for `CC(C)=CC[C@@H](O)C1=CC(=O)c2c(O)ccc(O)c2C1=O` [Shikonin] the value was 0.3%; for `C[C@H]1CN(C[C@H](Cc2ccccc2)C(=O)NCC(=O)O)CC[C@@]1(C)c1cccc(O)c1` [Alvimopan dihydrate], 98.5%.
The same measure, in the same setting: for `CC(=O)O[C@H]1CC(=O)OC(C)(C)[C@@H]2CC(=O)[C@]3(C)[C@H](CC[C@@]4(C)[C@@H](c5ccoc5)OC(=O)[C@H]5O[C@]543)[C@@]12C` [Nomilin] the value was 87.1%.
For the compound `CC(C)(C)c1nc(-c2ccc(NC(=O)Nc3cccc(C(F)(F)F)c3)c3ccccc23)c2c(N)nccn12` [kira6], the cell viability came out at 28.8%.
The same measure, in the same setting: for `COc1ccc2[nH]c([S+]([O-])Cc3ncc(C)c(OC)c3C)nc2c1` (configuration not stated) [Omeprazole (Prilosec)] the value was 92.8%; for `COc1ccc2cc([C@H](C)C(=O)O)ccc2c1` [Naproxen Sodium], 101%; for `C#C[C@]1(O)CC[C@H]2[C@@H]3CCC4=CCCC[C@@H]4[C@H]3C(=C)C[C@@]21CC` [Desogestrel], 75.4%.
Turning to `COc1ccc2c(c1)c(C1=C(c3c[nH]c4ccccc34)C(=O)NC1=O)cn2CCCN(C)C`, the cell viability was 69.8%.
In the case of `C[C@@H]1CC[C@]2(C(=O)O[C@@H]3O[C@H](CO)[C@@H](O)[C@H](O)[C@H]3O)CC[C@]3(C)C(=CC[C@@H]4[C@@]5(C)CC[C@H](O)[C@@](C)(CO)[C@@H]5CC[C@]43C)[C@@H]2[C@]1(C)O` [Pedunculoside], the cell viability is 108%.
The same measure, in the same setting: the result for `CCc1cc(Nc2nccc(-c3c(-c4ccc(OC)c(C(=O)Nc5c(F)cccc5F)c4)nc4ccccn34)n2)c(OC)cc1N1CCC(N2CCN(S(C)(=O)=O)CC2)CC1` reads 106%.

The same test, now with this note: 10 µM; SRSF2 genotype: SRSF2 wt/wt.
With `NS(=O)(=O)c1cc2c(cc1Cl)N=CNS2(=O)=O` [Chlorothiazide], the cell viability stood at 105%.
As to `CC(C)CCCC(C)C1CCC2C3CCC4CC(O)CCC4(C)C3CCC12C` (configuration not stated) [Dihydrocholesterol], the cell viability amounted to 97.3%.
On to `CC(C)c1c(C(=O)Nc2ccccc2)c(-c2ccccc2)c(-c2ccc(F)cc2)n1CC[C@@H](O)C[C@@H](O)CC(=O)O` [Atorvastatin calcium (Lipitor)], for which the cell viability stood at 50.4%.
The same measure, in the same setting: for `O=C1CCC(N2C(=O)c3ccccc3C2=O)C(=O)N1` (configuration not stated) [Thalidomide] the value was 86.4%.
For `COc1ccc(C2=N[C@@H](c3ccc(Cl)cc3)[C@@H](c3ccc(Cl)cc3)N2C(=O)N2CCNC(=O)C2)c(OC(C)C)c1` [Nutlin-3], the cell viability worked out at 93.3%.
On the same count and under the same terms, the result for `CC1(C)C(O[C@@H]2OC[C@@H](O)[C@H](O)[C@H]2O)CC[C@]23CC24CC[C@]2(C)[C@@H]([C@@]5(C)CC[C@@H](C(C)(C)O)O5)[C@H](O)C[C@@]2(C)C4C[C@@H](O[C@@H]2O[C@H](CO)[C@@H](O)[C@H](O)[C@H]2O)C13` (some centres not stated) [Astragaloside IV] reads 102%; that for `COC(=O)N[C@H](C(=O)N[C@@H](Cc1ccccc1)[C@@H](O)CN(Cc1ccc(-c2ccccn2)cc1)NC(=O)[C@@H](NC(=O)OC)C(C)(C)C)C(C)(C)C` [Atazanavir sulfate], 118%; that for `CCCCCCCC/C=C\CCCCCCCC(=O)OCC` [Ethyl Oleate], 100%.
Same read-out and setting: for `O=CC[C@@H](O)[C@H](O)[C@H](O)CO` [2-Deoxy-D-glucose] the value was 107%.
Consider `C[S+](CC[C@H](N)C(=O)[O-])C[C@H]1O[C@@H](n2cnc3c(N)ncnc32)[C@H](O)[C@@H]1O` (some centres not stated) [Ademetionine], for which the cell viability was 108%.
`O=C1c2ccccc2C(=O)C1c1ccccc1` [Phenindione (Rectadione)]: the cell viability stood at 104%.
In the case of `CNCC[C@@H](Oc1ccccc1C)c1ccccc1` [Atomoxetine HCl], the cell viability was found to be 94.9%.
Turning to `CCNC(=O)[C@@H]1CCCN1C(=O)[C@H](CCCN=C(N)N)NC(=O)[C@H](CC(C)C)NC(=O)[C@@H](CC(C)C)NC(=O)[C@H](Cc1ccc(O)cc1)NC(=O)[C@H](CO)NC(=O)[C@H](Cc1c[nH]c2ccccc12)NC(=O)[C@H](Cc1cnc[nH]1)NC(=O)[C@@H]1CCC(=O)N1` [S3718 Leuprolide Acetate.cdx], the cell viability came to 112%.
On to `Cc1onc(-c2c(F)cccc2Cl)c1C(=O)N[C@@H]1C(=O)N2[C@@H]1SC(C)(C)[C@@H]2C(=O)O` [Flucloxacillin sodium], for which the cell viability was found to be 108%.

The values above are taken from the supplement of paper PMC10981050.
